Assay outcomes (PubChem)
TDP1 cell CPT: growth inhibition of DT40 Tdp1-/-;hTDP1 cells with camptothecin (screen for TDP1 inhibitors) | chicken DT40 Tdp1-/-;hTDP1 cells + 20 nM CPT, ATP luminescence, 48 h | Potency, µM (doses to about 46.2 µM), for the others: at the highest dose activity change, negative = growth inhibition, usual class: inhibitors | 420,000 compounds, 12% hits | AID 686979; note: nearly all actives have a fitted effect of over 55% in size
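Cell growth measured by CellTiter-Glo luminescence after a minimum 48 h, 37 C compound exposure with 20 nM CPT in Tdp1-knockout DT40 cells stably expressing hTDP1, seeded 400/well; qHTS titration format.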
TDP1 inh: TDP1 (human) enzyme inhibition. 350,000 compounds, 0.28% hits. Potency, µM (top dose mostly 130 µM), for the others: at the highest dose activity change, negative = inhibition, hits mostly inhibitors. Q9NUW8. recombinant TDP1, AlphaScreen DNA substrate cleavage; note: nearly all actives have a fitted effect of over 40% in size
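Signal: AlphaScreen proximity between streptavidin donor and anti-FITC acceptor beads on intact substrate. Reaction: Tdp1 1 nM, substrate 15 nM final, 5 min RT after 15 min compound preincubation.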
TDP1 cell noCPT: qHTS for Inhibitors of human tyrosyl-DNA phosphodiesterase 1 (TDP1): qHTS in cells in absence of CPT; DT40 Tdp1-/- hTDP1 cells, no CPT, ATP luminescence, 48 h; Potency, µM (top dose mostly 46.2 µM), for the others: top-dose activity change, negative = growth inhibition, most hits filed as inhibitors; 420,000 compounds, 15% hits; AID 686978, 2013; note: nearly all actives have a fitted effect of over 55% in size
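A cellular qHTS used chicken DT40 cells lacking endogenous Tdp1 but carrying stably transfected human TDP1. Compounds were applied without camptothecin, and cell growth kinetics were judged by ATP-dependent luminescence after ≥48 hr.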
Gal4-VP16 FLuc: counter-screen for ROR gamma inhibitors: Gal4-VP16 reporter | 310,000 compounds, 3.5% hits | Drosophila S2 Gal4-VP16 UAS-luciferase, luminescence, 20 h | Potency, µM (titrated, usually from 53.6 µM), without a hit: at the highest dose activity, negative = inhibition, hits mostly inhibitors | AID 2546;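 note: Gal4-VP16 expression switched on by copper sulfate through the metallothionein promoter; nearly all actives have a fitted effect of over 50% in size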
RORgamma inh: ROR gamma (mouse) transcription inhibition | Drosophila S2 Gal4-RORgamma UAS-luciferase reporter, 20 h | Potency, µM (highest dose often 53.6 µM), inactives show at the highest dose activity change, negative = inhibition, usual class: inhibitors | 310,000 compounds, 5.4% hits | P51450 | AID 2551; note: nearly all actives have a fitted effect of over 60% in size
Target sequence (P51450 whole entry, looked up, the tested form may be a part): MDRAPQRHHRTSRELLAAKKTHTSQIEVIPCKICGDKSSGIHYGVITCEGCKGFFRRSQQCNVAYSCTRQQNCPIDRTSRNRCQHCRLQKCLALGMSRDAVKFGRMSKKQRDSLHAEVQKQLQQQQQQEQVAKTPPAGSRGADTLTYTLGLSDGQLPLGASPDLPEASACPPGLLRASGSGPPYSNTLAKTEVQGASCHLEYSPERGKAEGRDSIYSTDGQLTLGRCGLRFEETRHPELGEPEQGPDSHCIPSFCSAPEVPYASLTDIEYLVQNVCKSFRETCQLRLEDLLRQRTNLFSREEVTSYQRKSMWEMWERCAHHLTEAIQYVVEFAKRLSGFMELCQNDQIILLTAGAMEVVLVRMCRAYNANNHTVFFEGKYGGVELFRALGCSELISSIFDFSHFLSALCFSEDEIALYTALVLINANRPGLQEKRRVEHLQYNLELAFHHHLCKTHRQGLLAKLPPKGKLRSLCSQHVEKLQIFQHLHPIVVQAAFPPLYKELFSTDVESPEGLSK
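Stably transfected Drosophila Schneider cells are the test system, with ROR gamma fused to Gal4 and luciferase under UAS control; luminescence is read after 20 hr of 700 uM copper sulfate induction at ambient temperature.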
* hit, by the source's call; ? = inconclusive; / = no result given; [ ] = remark or other dose. Rows were chosen to be rich in hits. Some 19% of all compounds tested hit in one or more screens of this group. Calls come from the whole dose curve; as a rule, active = well fitted curve in the direction sought with a large enough effect; inconclusive = small, poorly fitted or top-dose-only effect, or another doubt; inactive = no such curve, though single readings can be large; an effect the other way counts as inactive or inconclusive. % is set by controls: 0 for no effect and ±100 for the full control effect; potency is the fitted concentration of half-maximal effect.

SMILES	TDP1 cell CPT	TDP1 inh	TDP1 cell noCPT	Gal4-VP16 FLuc	RORgamma inh
Cc1cccc(C)c1NC(=O)C(c1ccccc1)N1CCOCC1 (configuration not stated)	-8.7%	-2.5%	-13.1%	-0.7%	-9.3%
Cc1ccc(CNC(=O)Cn2nnc(C(=O)Nc3ccc(Br)cc3)c2N)cc1	?	0.9%	-10.4%	-15.9%	-29.8%
COc1cc(/C=C/C(=O)OCC(=O)N(C)C2CCS(=O)(=O)C2)ccc1OC(F)F (configuration not stated)	1.2%	1.1%	2.3%	1.0%	20.5%
COc1ccc(OC)c2sc(N(Cc3cccnc3)C(=O)c3ccco3)nc12	?	2.6%	20.6µM*	/	/
CN1C(=S)SC(/[N+]([O-])=C\c2ccccc2F)C1(C)C (configuration not stated)	-3.9%	/	-12.4%	6.1%	-32.5%
COc1ccccc1-c1csc(C(O)(c2ccccc2)C(F)(F)F)n1 (configuration not stated)	?	/	18.4µM*	/	/
CC(C)C[C@H](NC(=O)c1[nH]cnc1C(=O)Nc1ccccc1)C(=O)OC(C)(C)C	25.9µM*	6.2%	?	8.91µM*	5.01µM*
COc1ccc(-c2nn(-c3ccccc3)cc2/C=C/C(=O)O)cc1[N+](=O)[O-]	?	8.4%	23.1µM*	-9.0%	8.3%
Cc1ccc(C(C)C)c(OCC(=O)Nc2ccc3c(c2)nc(CCNC(=O)c2ccco2)n3C)c1	?	1.2%	10.3µM*	/	/
CC(C)(C)n1nc(-c2ccc(F)cc2)c2c(N)ncnc21	23.1µM*	-1.0%	16.4µM*	-0.1%	-37.2%
CN(CC(=O)Nc1ccc(Cl)cc1)S(=O)(=O)c1cccc2cccnc12	?	3.9%	?	-2.7%	-15.8%
c1cnc(N2CCN(Cc3c[nH]c4ccccc34)CC2)nc1	1.84µM*	1.0%	2.06µM*	-12.1%	-12.3%
O=C(C1CC(c2ccccc2O)=NO1)N1CCCC1 (configuration not stated)	1.2%	-2.2%	3.2%	1.5%	?
S=C(NCc1ccco1)Nc1ccc(Cl)c(Cl)c1	?	9.8%	?	15.8µM*	12.6µM*
CC(Oc1ccccc1)C(=O)Nc1ccc(C(=O)OCc2cc(=O)n3nc(C(C)C)sc3n2)cc1 (configuration not stated)	3.8%	-1.2%	-24.6%	/	/
O=C(c1ccc(F)c(S(=O)(=O)N2CCOCC2)c1)N(c1ccccc1)c1ccccn1	-11.2%	5.4%	-27.4%	-3.5%	13.6%
O=C(c1cc2ccccc2cc1O)N1CCN(c2cccc(Cl)c2)CC1	?	1.8%	?	/	/
CCCCC1=CC2=CC(=O)C(C)(OC(=O)CCc3ccccc3)C(=O)C2=CO1 (configuration not stated)	?	0.6%	3.1%	-4.9%	-21.6%
O=C(NCCc1nc2ccccc2n1Cc1ccccc1F)c1ccc(F)cc1	?	-11.8%	?	/	/
CC1(C)CC(=O)C=C(NNC(=O)c2ccccc2O)C1	?	3.8%	-26.6%	11.2µM*	12.6µM*
COc1cccc(NC(=O)Cn2cc(C(=O)C3CCCCC3)c3ccccc32)c1	?	4.2%	?	/	/
CC(C)c1ccccc1NC(=O)Cn1c(-c2ccccc2Cl)nc2ccccc21	-21.0%	-4.5%	-4.8%	4.3%	26.7%
CN1CCC(N(C)C(=O)/C=C/c2cn(-c3ccccc3)nc2-c2cccs2)CC1	?	4.2%	23.1µM*	-10.8%	?
COc1ccccc1-c1cnc(C(O)c2ccc(Cl)c(Cl)c2)[nH]1 (configuration not stated)	?	/	16.4µM*	/	/
